Source: PubChem
This is a sample that favours compounds with a hit; in the whole collection about 3.9% have one here.
AHR activator = AHR activators, primary screen, cell-based, luminescence, luciferase reporter, human; AHR-responsive luciferase reporter cells; AID 2796, 2010; activation, % at 5 µM; actives 2.5% (n = 320,000); in the data active = activation above about 47%;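 note: 0% = vehicle wells and 100% = reference agonist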
HGIII-sPLA2 inh = human group III sPLA2 inhibitors, primary screen, biochemical, QFRET, BODIPY PC-A2 liposome substrate | Group 3 secretory phospholipase A2 (Homo sapiens), Q9NZ20 | QFRET BODIPY PC-A2 liposome hydrolysis, fluorescence | inhibition, % at 12.2 µM | actives 0.56% (n = 370,000) | AID 743126, 2013;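 active = inhibition above mean plus 3 SD of compounds lying within the high and low control bounds, cut at about 19% in these data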;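 note: 0% = median of test compound wells and 100% = no enzyme DMSO wells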
Yeast superoxide = reduction of superoxide in aged yeast, primary screen, HTS. S. cerevisiae aged cells, superoxide DHE fluorescence; stronger effect = lower value. superoxide response (% of plate mean), % at 10 µM. actives 0.18% (n = 330,000);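 active = superoxide response under a set limit, about three screen SD below normal, cut at about 65% in these data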;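 note: yeast aged for seven days with compound at 30 °C before DHE staining; 100% = average MFI of all compound-treated wells on the plate with controls excluded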
PLCg1 inh = PLC-gamma1 enzyme inhibitors, primary screen, biochemical, fluorescence, purified enzyme; inhibition, % at 12.2 µM; actives 0.84% (n = 370,000); AID 720700, 2013; fluorogenic substrate; in the data active = inhibition above about 9.5%
HIF activator = HIF pathway transcriptional activators, primary screen, cell-based, U2OS HRE-luciferase, luminescence | U2OS HRE-luciferase reporter; normalized: DMSO 0%, desferrioxamine 100% | activation, % at 7.5 µM (by protocol) | actives 0.32% (n = 300,000) | AID 1910, 2009;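 active = mean activation of at least 10% of the iron chelator positive control signal, with at least half of replicates also reaching 10%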
PLCb3 inh = human PLC-beta3 inhibitors, primary screen, biochemical, fluorescence. Purified PLC-beta3, fluorogenic substrate. 1-phosphatidylinositol 4,5-bisphosphate phosphodiesterase beta-3 (Homo sapiens), Q01970. actives 0.18% (n = 370,000). inhibition, % at 12.2 µM; in the data active = inhibition above about 11%;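 note: 0% = median of compound wells on plate and 100% = full blocker control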
Target sequence (Q01970 whole entry, looked up): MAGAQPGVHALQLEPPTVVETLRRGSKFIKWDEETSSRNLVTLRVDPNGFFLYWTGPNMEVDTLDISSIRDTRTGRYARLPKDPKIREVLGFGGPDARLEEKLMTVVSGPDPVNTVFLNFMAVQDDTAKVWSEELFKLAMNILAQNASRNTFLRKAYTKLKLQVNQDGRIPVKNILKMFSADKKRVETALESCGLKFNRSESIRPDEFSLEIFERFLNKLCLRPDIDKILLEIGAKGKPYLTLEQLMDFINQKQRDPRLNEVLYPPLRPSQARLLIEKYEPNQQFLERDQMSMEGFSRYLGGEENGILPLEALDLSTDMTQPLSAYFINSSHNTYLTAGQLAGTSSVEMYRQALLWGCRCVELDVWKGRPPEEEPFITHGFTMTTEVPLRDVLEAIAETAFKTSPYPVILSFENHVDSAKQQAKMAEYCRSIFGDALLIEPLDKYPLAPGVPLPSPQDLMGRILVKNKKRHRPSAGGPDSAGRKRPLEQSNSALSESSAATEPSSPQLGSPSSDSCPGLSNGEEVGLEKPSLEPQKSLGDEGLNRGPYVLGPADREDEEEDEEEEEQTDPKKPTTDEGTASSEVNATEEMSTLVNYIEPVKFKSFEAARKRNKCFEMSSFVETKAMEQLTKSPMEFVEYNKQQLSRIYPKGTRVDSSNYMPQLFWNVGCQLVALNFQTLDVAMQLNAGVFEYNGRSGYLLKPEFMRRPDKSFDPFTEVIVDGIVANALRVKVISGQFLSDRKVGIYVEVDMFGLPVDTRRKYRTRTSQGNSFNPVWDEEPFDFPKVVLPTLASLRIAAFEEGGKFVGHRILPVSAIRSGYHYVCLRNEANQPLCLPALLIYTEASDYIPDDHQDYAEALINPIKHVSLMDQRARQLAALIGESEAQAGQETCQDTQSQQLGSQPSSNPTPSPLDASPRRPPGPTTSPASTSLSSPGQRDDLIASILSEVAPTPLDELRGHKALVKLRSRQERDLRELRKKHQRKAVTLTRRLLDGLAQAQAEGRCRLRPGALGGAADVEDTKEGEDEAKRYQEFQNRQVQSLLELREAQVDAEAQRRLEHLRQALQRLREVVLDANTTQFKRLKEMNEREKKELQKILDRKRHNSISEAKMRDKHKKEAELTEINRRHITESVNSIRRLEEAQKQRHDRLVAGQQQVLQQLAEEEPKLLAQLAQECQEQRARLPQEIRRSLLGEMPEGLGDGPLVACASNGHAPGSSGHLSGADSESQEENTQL
sPLA2 confirm = human group III sPLA2 inhibitors, confirmation, biochemical, QFRET, triplicate. inhibition, % at 12.2 µM. shares compounds with HGIII-sPLA2 inh. actives 34% (n = 2,000). recombinant hGIII-sPLA2, BODIPY PC-A2 QFRET fluorescence;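 active = mean inhibition across triplicates above the hit cutoff set in the earlier primary screen, cut at about 19% in these data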;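 note: 0% = enzyme with DMSO and 100% = DMSO wells lacking enzyme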
535nm interf = 535nm fluorescence optical interference, confirmation, artefact control for HGIII-sPLA2 inhibitor project, biochemical, QFRET; actives 8.5% (n = 2,000); inhibition, % at 12.2 µM; shares compounds with HGIII-sPLA2 inh; BODIPY FL product fluorescence interference;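 active = average inhibition above the solvent-only control mean plus 3 SD, cut at about 6% in these data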;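 note: 0% = DMSO with substrate plus product and 100% = DMSO with substrate alone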
* marks the source's active call; other numbers are inactive results; i = inactive; x = no result given.

SMILES	AHR activator	HGIII-sPLA2 inh	Yeast superoxide	PLCg1 inh	HIF activator	PLCb3 inh	sPLA2 confirm	535nm interf
O=C(Nc1c(Cl)cccc1Cl)C1CCN(C(=O)c2cccs2)CC1	-4	1	103	1	0	-5	x	x
COc1cc(C(=O)NCCC(=O)NC2CCCCC2)cc(OC)c1OC	0	7	111	-4	0	-12	x	x
O=C(/C=C/c1cccnc1)c1ccc(O)cc1	-1	22*	108	2	0	-5	4	-7
Nc1ccc(-c2nc3cc(N)ccc3o2)cc1	4	-1	100	i	0	i	x	x
Cc1cc(NS(=O)(=O)c2ccc(N3C(=O)C4C5C=CC(C5)C4C3=O)cc2)nc(C)n1 (stereo not given)	0	21*	93	4	0	5	0	-7
CC(C)Oc1ccc(C(=O)Nc2ccc(N(C)C)cc2)cc1	3	19*	98	-2	x	-7	15	-6
O=c1ccn([C@@H]2O[C@H](CNCc3ccccc3)[C@@H](O)[C@H]2O)c(=O)[nH]1	x	3	x	0	x	3	x	x
CC1CN(Cc2ccccc2)c2ccccc2NC1=S (stereo not given)	-2	21*	93	0	-1	2	22*	0
COC(=O)[C@H](CC(C)C)N(CCc1cn(Cc2ccccc2)nn1)S(=O)(=O)c1ccccc1Br	x	-18	x	2	x	2	x	x
O=C(Nc1ccc(COc2ccccc2)cc1)Oc1ccccc1N1CCOCC1	1	25*	103	1	1	-8	2	-10
O=C(NC(=S)NNC(=O)c1ccccc1O)c1cccnc1	2	33*	86	0	-1	-2	16	-4
CCOc1ccccc1Oc1nc(-c2ccccc2O)nc2ccccc12	12	20*	104	-4	2	-5	-15	-2
O=c1cc(C(F)(F)C(F)F)oc2ccccc12	-3	25*	93	1	0	0	-2	-6
CCC(C)(C)C1CCC(=NNC(=S)Nc2ccccc2)CC1 (stereo not given)	6	-2	95	1	2	-2	x	x
NC(=O)C1(Nc2ccc(-c3ccc(Br)cc3)cc2)CCCC1	x	20*	x	-2	x	-5	12	3
CC1CN(Cc2ccccc2Cl)CC(C)O1 (stereo not given)	1	19*	87	3	0	2	-1	-10
Cc1cccc(-n2c(=O)c3ccccc3n3c(=S)[nH]nc23)c1C	-2	8	86	-1	0	-7	x	x
O=C(CNc1cccc([N+](=O)[O-])c1)N/N=C/c1ccc([N+](=O)[O-])o1	10	-4	124	1	1	1	x	x
O=C(OCc1cn(Cc2ccc(F)c(F)c2)nn1)N1CCOCC1	x	19*	x	2	x	-6	-3	-2
Oc1ccc2c(ccc3[nH]cnc32)c1	30	-18	97	1	-1	-3	x	x
Cc1ccc(-c2cn(-c3ccccc3F)c(=S)[nH]2)cc1	37	27*	98	4	5	-5	24*	4
COC(=O)[C@]12CCCCC=C1N(Cc1ccc(OC)cc1)C(=O)[C@@H]2CC(=O)NCCCCc1ccccc1	x	-27	x	0	x	-2	x	x
Cc1ccc(NC(=S)c2ccc(N(C)C)cc2)cc1	11	25*	118	-9	-1	-6	16	2
